The list is not random: actives were taken first. Their share in the collection is about 1.7%.
Fam108B counter – Fam108B inhibition, counter-screen for RBBP9 inhibitors; recombinant Fam108B, FP-Rh probe fluorescence polarization; inhibition, % at 9.51 µM; 300,000 tested, 0.33% active; AID 1947;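 active = inhibition above the screen mean inhibition plus 3 SD, computed separately per campaign, cut at about 18% in these data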;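 note: inhibitors lower polarization as less probe binds the enzyme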
PAD4 FP inh – PAD4 (human) enzyme inhibition; Q9UM07; recombinant PAD4, RCA probe fluorescence polarization; inhibition, % at 6.36 µM; 330,000 tested, 0.41% active; AID 485272;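 active = percent inhibition above a cutoff equal to the mean of all tested compounds plus 3 SD, cut at about 15% in these data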;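 note: 0% = PAD4 with RCA probe and DMSO and 100% = probe without PAD4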
LYPLA1 counter – blocks human lysophospholipase 1, a PME1 counter-screen | O75608 | recombinant LYPLA1, FP-Rh probe fluorescence polarization | inhibition, % at 5.9 µM | 320,000 tested, 0.16% active | AID 2174;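 active = inhibition above the mean of all tested compounds plus 3 SD, set per campaign, cut at about 14% in these data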;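 note: inhibitors block serine hydrolase probe labeling of LYPLA1 so polarization falls; 0% = enzyme with DMSO and 100% = wells lacking LYPLA1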
GSTO1 counter – blocks human GSTO1 in RBBP9 counter-screen. P78417. recombinant GSTO1, activity-based probe fluorescence polarization. inhibition, % at 5.96 µM. 300,000 tested, 1.1% active. AID 1974;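 active = inhibition above the campaign mean inhibition plus 3 SD, cut at about 35% in these data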;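 note: 0% = GSTO1-1 with DMSO and 100% = wells lacking GSTO1-1 enzyme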
PME-1 primary – blocks human protein phosphatase methylesterase 1 | inhibition, % at 5.9 µM | 320,000 tested, 0.53% active | recombinant PME-1, FP-Rh probe fluorescence polarization;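 active = inhibition above the campaign mean of all compounds plus 3 SD, cut at about 26% in these data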;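 note: competitive labeling of PME-1 active site by serine hydrolase directed probe; 0% = PME-1 with DMSO and 100% = wells lacking PME-1 enzyme; inhibitors block probe labeling so polarization falls and inhibition rises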
LYPLA2 inh – counter-screen for PME1 inhibitors: inhibitors of human LYPLA2; O95372; recombinant LYPLA2, FP-Rh probe fluorescence polarization; inhibition, % at 5.9 µM; 320,000 tested, 0.38% active;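 active = inhibition above the screen-wide mean plus 3 SD, limit set per campaign, cut at about 26% in these data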;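 note: 0% = LYPLA2 with DMSO and 100% = wells lacking LYPLA2 enzyme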
Target sequence (O95372 whole entry, looked up): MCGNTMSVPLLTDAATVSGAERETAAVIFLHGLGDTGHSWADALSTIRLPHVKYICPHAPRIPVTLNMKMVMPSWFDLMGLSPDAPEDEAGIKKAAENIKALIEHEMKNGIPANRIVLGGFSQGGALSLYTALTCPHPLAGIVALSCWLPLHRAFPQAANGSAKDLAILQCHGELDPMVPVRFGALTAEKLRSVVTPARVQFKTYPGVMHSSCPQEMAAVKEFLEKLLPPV
Starred values were filed as active, the others as inactive; x = not tested or not shown.

SMILES	Fam108B counter	PAD4 FP inh	LYPLA1 counter	GSTO1 counter	PME-1 primary	LYPLA2 inh
FC(F)(F)c1cccc(NC(=S)NNC(=S)Nc2cccc(C(F)(F)F)c2)c1	13	1	-21	-4	33*	-21
C#CCSc1nnc(-c2sc(-c3ccccc3)nc2C)n1C	0	-5	0	74*	-4	-4
O=c1[nH]c(C2CCN(S(=O)(=O)c3ccc(F)cc3)CC2)nc2c1nnn2Cc1ccc2c(c1)OCCO2	-8	-9	-3	2	32*	0
COc1ccccc1N1CCN(C(=O)C2CCN(S(=O)(=O)c3ccc(C)cc3)CC2)CC1	-1	-6	-1	6	41*	-2
O=C(Nc1nc(-c2ccccn2)cs1)c1ccc(Cl)s1	-12	-1	-4	44*	-8	3
c1ccc(C2=Nc3ccccc3SC2c2nc3ccccc3[nH]2)cc1 (centres undefined)	-1	28*	1	13	23	1
CCOC(=O)C1CCCN(C(=O)c2ccc3nc(-c4ccccc4)c(-c4ccccc4)nc3c2)C1 (centres undefined)	-1	1	-3	5	0	2
COc1cccc(Nc2nc(-c3ccccc3O)nc3ccccc23)c1	-7	0	-23	-22	-17	-27
CC(=O)c1ccc(C(=O)Nc2nnc(-c3ccc(Cl)cc3)o2)cc1	2	-1	-1	-3	6	-2
CC(=O)c1ccc2c(c1)C1C=CCC1C(c1ccncc1)N2 (centres undefined)	14	-10	0	44*	-7	7
CCn1c(=O)c2cc(C(=O)Nc3ccc(OC)cc3OC)sc2c2ccccc21	-1	-4	3	0	32*	0
O=C1CN(C(=O)c2cc3ccccc3oc2=O)C(c2ccccc2)c2cc(F)ccc2N1 (centres undefined)	1	0	-1	2	34*	11
Cc1[nH]c2ccccc2c1/C=N/NC(=O)c1cc(-c2ccncc2)nc2ccccc12	16	7	-12	-3	26*	-1
O=C(O)Cn1cc(/C=c2/sc3nc4ccccc4n3c2=O)c2ccccc21	9	-5	-1	-15	31*	-3
O=C(/C=C/c1ccc([N+](=O)[O-])s1)N1CCCC1	1	-4	0	22	1	8
CCc1nc(Nc2cc(OC)ccc2OC)c2oc3ccccc3c2n1	-2	0	-3	3	6	3
Cc1ccc(NCC(=O)c2ccccc2)cc1Cl	-2	-6	6	4	0	4
O=C(O)c1cc(N/N=C/C(Cl)=C/c2ccccc2)ccc1Cl	5	1	6	40*	11	5
O=[N+]([O-])c1ccc(Nc2nc(N/N=C/c3cccc(F)c3)nc(N3CCCC3)n2)cc1	-3	-1	-25	0	-26	-35
COc1ccc(S(=O)(=O)N(CC(=O)NCc2cccnc2)c2ccc(F)cc2)cc1OC	8	1	2	5	6	10
CN(C)c1ccc(/C=N/N=C2/NC(=O)/C(=C/c3ccc([N+](=O)[O-])cc3)S2)cc1	2	0	-1	49*	11	8
C[C@H](CO)N1C[C@H](C)[C@@H](CN(C)C(=O)NC2CCCCC2)Oc2ccc(NS(=O)(=O)c3ccc(F)cc3)cc2C1=O	x	7	x	x	x	x
C=CCN1C(=O)c2ccccc2Sc2ccc(C(=O)NCCC)cc21	2	-2	-4	-2	-4	0
CC1(OC(=O)CCc2ccccc2)C(=O)C=C2C=C(c3ccc(C#N)cc3)N(C(CO)CO)C=C2C1=O (centres undefined)	-1	-17	0	21	3	4
NC(=O)c1sc2nc(-c3ccccc3)c3c(c2c1N)CCCC3	5	2	0	7	33*	1
CCCCC1=CC2=CC(=O)C(C)(OC(=O)c3ccc(Cl)nc3)C(=O)C2=CO1 (centres undefined)	7	20*	20*	26	23	20

From PubChem
